Test results taken from PubChem BioAssay (NCATS).
Calls of active or inactive are those of the source. No rule for the calls is given here.
Potency is read from the fitted curve at half-maximal effect.

Test: Immunotoxin (SS1P) sensitization/mitigation study. Vehicle arm (DMEM) (AID 1159513)
Conditions: cell viability with vehicle (DMEM); series mostly up to 46.1 µM
For `Cc1ccc(NC(=O)c2ccc(CN3CCN(C)CC3)cc2)cc1Nc1nc(-c2cccnc2)cs1`, the Potency was 23.5 µM (active).
In the case of `c1cc(-c2cnn3cc(-c4ccc(OCCN5CCCCC5)cc4)cnc23)ccn1`, the Potency is reported as 16.6 µM (active).
In the case of `OCCn1cc(-c2cnc3nnn(Cc4ccc5ncccc5c4)c3n2)cn1`, the Potency is reported as “inactive”.
For `Cc1ccnc(NS(=O)(=O)c2ccc(NC(=O)Nc3ccc(S(=O)(=O)Nc4nccc(C)n4)cc3)cc2)n1`, the Potency was 18.7 µM (active).
In the case of `CCOc1cc(N2CCC(O)CC2)ccc1Nc1ncc2c(n1)N(C)c1ccccc1C(=O)N2C`, the Potency is reported as 16.6 µM (active).
With `COc1cc(=C2C=c3ccccc3=N2)[nH]c1=Cc1[nH]c(C)cc1C` the Potency was 6.62 µM (active).
For `CCN1CCN(CC(=O)Nc2ccc(-c3cccc4c(=O)cc(N5CCOCC5)oc34)c3sc4ccccc4c23)CC1`, the Potency was 1.66 µM (active).
In the case of `CN1CCN(c2ccc3nc(-c4c(N)c5c(F)cccc5[nH]c4=O)[nH]c3c2)CC1`, the Potency is reported as 18.7 µM (active).
